According to PubChem BioAssay:
Unmarked numbers belong to inactive results. No rule for the calls is given here.

The compounds below were run against L-lactate dehydrogenase (Plasmodium falciparum (isolate CDC / Honduras)) (UniProt Q27743) (assay: PfLDH activity inhibition – cell lysate, 3D7 strain, counter-screen for P. falciparum growth inhibition project (AID 2304;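 also: 0% = vehicle and 100% = reference inhibitor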)). Conditions: P. falciparum 3D7 crude extract, LDH APAD/NBT absorbance; at 2 µM; active compounds read high.
Chain of L-lactate dehydrogenase (Plasmodium falciparum (isolate CDC / Honduras)) (Q27743 whole entry, looked up): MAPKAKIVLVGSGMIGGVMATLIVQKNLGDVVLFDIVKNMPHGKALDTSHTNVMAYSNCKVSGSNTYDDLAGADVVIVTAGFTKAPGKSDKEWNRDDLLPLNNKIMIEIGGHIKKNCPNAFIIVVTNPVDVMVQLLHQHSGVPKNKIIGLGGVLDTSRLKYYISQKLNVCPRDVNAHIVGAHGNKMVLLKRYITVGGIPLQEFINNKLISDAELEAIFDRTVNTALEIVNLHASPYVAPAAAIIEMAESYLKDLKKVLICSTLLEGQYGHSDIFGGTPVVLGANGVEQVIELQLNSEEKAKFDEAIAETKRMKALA

SMILES	inhibition
CCC(Nc1noc(-c2c(-c3ccccc3)noc2C)n1)c1ccccc1 (centres undefined)	1%
C=CCN1Cc2c(O)cccc2C(c2ccc(O)c(O)c2)C1 (centres undefined)	0%
Cc1cc(=O)c(-c2cccc(Oc3ccc(Cl)cc3)c2)c(C)[nH]1	-4%
COc1ccc2c(NN=CC=Cc3ccccc3)ccnc2c1	4%
CCNc1cc(C(=O)N[C@@H](Cc2ccccc2)[C@H](O)CN[C@@H]2CCc3ccccc32)cc(N2CCCC2=O)c1	6%
CC(C)(C)Oc1ccc(C[C@@H]2NC3(C(=O)N(Cc4ccc(Cl)c(Cl)c4)c4ccccc43)C3C(=O)N(c4ccc(Br)cc4)C(=O)C32)cc1 (some centres undefined)	6%
CN(C)Cc1ccc(-c2cc3c(-c4ccc(CN(C)C)cc4)ccnc3[nH]2)cc1	0%
CNC(=O)c1c(NC(=O)c2cccs2)sc2c1CCCC2	-1%
COc1ccccc1-c1nc2nc(N)nc(N)c2nc1-c1ccccc1OC	1%
Cc1ccc(Cn2ncc(N3C[C@@H](C)N[C@@H](C)C3)c(Cl)c2=O)cc1NC(=O)Nc1ccc(-c2ccccc2)cc1	-2%
COc1ccc(-c2c3c(=O)n(C)c(=O)n(C)c3c3nnc4ccccc4n23)cc1	-2%
CCCCNCC(O)COc1ccccc1-c1ccc(N/N=C/c2cccc3ccccc23)nn1 (centres undefined)	-4%
O=C(NCc1ccc(Cl)cc1)c1ccc(CN2CCCN(Cc3cccc(O)c3)CC2)cc1	-5%
N#Cc1cccc(C(O)CN(Cc2ccccc2)Cc2ccccc2)c1 (centres undefined)	1%
